NS1 function inh: qHTS Assay for Inhibitors of Influenza NS1 Protein Function | Potency, µM (titrated, usually from 46.1 µM) | actives 0.4% (n = 270,000) | AID 2326, 2010; calls by dose curve; also: actives are rising curves; nearly all actives have a fitted effect of over 50% in size
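Recovery from NS1-induced slow growth read by OD600 in budding yeast switched to galactose assay medium (pH 6.0, -URA) at 1:100 dilution. Compound 23 nl per well; the matching strain lacking NS1 serves as control.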
AmpC inh no detg: qHTS Inhibitors of AmpC Beta-Lactamase (assay without detergent); P00811; AmpC nitrocefin hydrolysis, absorbance 480 nm, 0.0001% Triton; Potency, µM (doses to about 57.1 µM), actives largely listed as inhibitors; actives 0.52% (n = 330,000); also: nearly all actives have a fitted effect of over 20% in size
Target sequence (P00811 whole entry, looked up): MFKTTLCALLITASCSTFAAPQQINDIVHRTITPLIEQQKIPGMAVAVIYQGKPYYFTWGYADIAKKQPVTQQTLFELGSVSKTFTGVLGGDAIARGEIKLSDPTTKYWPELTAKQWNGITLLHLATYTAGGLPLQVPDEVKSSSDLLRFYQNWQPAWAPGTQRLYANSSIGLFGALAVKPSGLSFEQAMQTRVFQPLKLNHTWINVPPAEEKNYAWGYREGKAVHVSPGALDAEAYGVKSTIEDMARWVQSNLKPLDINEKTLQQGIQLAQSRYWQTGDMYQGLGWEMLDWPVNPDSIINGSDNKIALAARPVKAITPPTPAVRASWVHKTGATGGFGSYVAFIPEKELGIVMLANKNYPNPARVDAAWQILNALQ
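20 mM phosphate pH 7.0 + 0.01% (detergent screen) or 0.0001% Triton X-100; 5.3 nM AmpC reagent; cpd preinc 15 min RT; nitrocefin (800 uM stock) to start; A480 q20 s × 4 min; Activity was normalised to no-enzyme and no-compound control wells.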
SARS PLpro yeast: qHTS of Yeast-based Assay for SARS-CoV PLP. S. cerevisiae expressing SARS-CoV PLpro, growth rescue. Potency, µM (doses to about 32.9 µM), hits mostly activators. actives 0.19% (n = 330,000). AID 485353, 2010; calls by dose curve; also: nearly all actives have a fitted effect of over 55% in size
AmpC detergent: qHTS Inhibitors of AmpC Beta-Lactamase (assay with detergent); P00811; AmpC hydrolysis of nitrocefin, absorbance 480 nm, 0.01% Triton; Potency, µM (doses to about 114 µM), hits mostly inhibitors; actives 0.041% (n = 370,000); AID 485294, 2010; also: nearly all actives have a fitted effect of over 25% in size
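20 mM phosphate pH 7.0 + 0.01% (detergent screen) or 0.0001% Triton X-100; 5.3 nM AmpC reagent; cpd preinc 15 min RT; nitrocefin (800 uM stock) to start; A480 q20 s × 4 min; Activity was normalised to no-enzyme and no-compound control wells.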
AMA1-RON2 inh: qHTS for Inhibitors of AMA1-RON; Towards Development of Antimalarial Drug Lead: Primary Screen. Plasmodium falciparum AMA1 (3D7) - RON2 peptide interaction. AlphaScreen AMA1-biotinylated RON2 peptide binding. Potency, µM (top dose mostly 58.2 µM), actives largely listed as inhibitors. actives 0.2% (n = 360,000). AID 720542, 2013; also: nearly all actives have a fitted effect of over 45% in size
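AMA1 (3D7) with his tag at 25 nM final met compounds first, then biotinylated RON2 peptide at 25 nM; detection used donor plus acceptor beads, 10 µg/mL apiece, read by AlphaScreen after 30 min at room temperature.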
NS1 inh valid: Assay for Inhibitors of Influenza NS1 Protein Function: Hit Validation; shares compounds with NS1 function inh; influenza NS1 function cell assay, 15-point titration; activity change, negative = inhibition, % at 32.9 µM; 1,400 tested, under 10 active; AID 492980, 2010; calls by dose curve
PR8 titer: Assay for Inhibitors of Influenza NS1 Protein Function: Influenza virus replication assay in MDCK cells infected with virus A/PR/8/34. shares compounds with NS1 function inh. MDCK infected influenza A/PR/8/34, virus titer TCID50; active compounds read low. virus titer (log TCID50), log10 TCID50 at 5 µM. actives 30% (n = 95). AID 504647, 2011; call rule not given here
Of the large screens only hits and unclear results are named; the others gave an inactive call (follow-up assays come after a bar, where shown). Sampled rows, rich in hits. Any-hit rate of the full collection: about 0.99%. Unless noted, calls follow the shape of the dose curve; as a rule, active = well fitted curve in the direction sought with a large enough effect; inconclusive = small, poorly fitted or top-dose-only effect, or another doubt; inactive = no such curve, though single readings can be large; an effect the other way counts as inactive or inconclusive.

COc1ccc(Br)cc1CNC(=O)c1ccc2c(c1)nc1n2CCCCC1	none (no result: NS1 function inh, AmpC inh no detg, SARS PLpro yeast, AMA1-RON2 inh)
N#Cc1c(NC(=O)CSc2nnc(-c3ccco3)n2-c2ccccc2)sc2c1CCC2	none
CCOC(=O)C1=C(C)Nc2nc(SCC)[nH]c(=O)c2C1c1ccncc1 (stereo not given)	NS1 function inh inconclusive | NS1 inh valid inactive
Cc1ccc(NC(=O)c2ccc(CN3CC(=O)N4CCCCC4C3=O)cc2)cc1 (stereo not given)	none (no result: NS1 function inh, AmpC inh no detg, SARS PLpro yeast, AMA1-RON2 inh)
COc1ccc(-n2c(O)c(/C=N/NS(=O)(=O)c3ccc(C)cc3)c3ccccc3c2=O)cc1OC	NS1 function inh 10µM | NS1 inh valid inactive
COC(=O)c1cc(NC(=O)c2cc(C(C)(C)C)nn2Cc2ccc(F)cc2)ccc1N1CCOCC1	NS1 function inh inconclusive | NS1 inh valid inactive
Cc1ccc(NC(=S)NC2CCSc3ccccc32)cc1 (stereo not given)	NS1 function inh 1.41µM | NS1 inh valid inactive
COc1ccc2c(c1)c(C(=O)N/N=C/c1ccc(Br)cc1)c(C)n2C	none
CC(C)(CN1CCCC1)NS(=O)(=O)c1ccc(Cl)cc1	NS1 function inh inconclusive | NS1 inh valid inactive
CC1(c2ccc3ccccc3c2)NC(=O)N(CC(=O)Nc2cccc(S(=O)(=O)N3CCOCC3)c2)C1=O (stereo not given)	NS1 function inh 10µM | NS1 inh valid inactive | PR8 titer inactive
Cc1ccc(CSc2nc3c(c(=O)[nH]2)C(c2cccc(F)c2F)CC(=O)N3)cc1 (stereo not given)	none (no result: NS1 function inh, AmpC inh no detg, SARS PLpro yeast, AMA1-RON2 inh)
CC(C)CCSc1nc2c(c(=O)[nH]c(=O)n2C)n1CCCc1ccccc1	NS1 function inh inconclusive | NS1 inh valid inactive
Cc1cc(C)cc(NC(=O)CSc2nc3c(oc4ccccc43)c(=O)n2-c2ccccc2)c1	NS1 function inh 5µM, AmpC detergent inconclusive | NS1 inh valid inconclusive
COCc1nc2ccccc2n1Cc1ccc(C(C)(C)C)cc1	none (no result: NS1 function inh, AmpC inh no detg, SARS PLpro yeast, AMA1-RON2 inh)
Cc1c(C(=O)N2CCN(Cc3ccc4c(c3)OCO4)CC2)sc2ncnc(N3CCN(c4ccccc4)CC3)c12	NS1 function inh 2.51µM | NS1 inh valid inconclusive
O=C(NCCc1ccc(Cl)cc1)c1cnc2sc(N3CCOCC3)nn2c1=O	none (no result: NS1 function inh, AmpC inh no detg, SARS PLpro yeast, AMA1-RON2 inh)
COc1ccccc1CCNC(=O)CCc1c(C)c2cc3c(C)coc3cc2oc1=O	none (no result: NS1 function inh, AmpC inh no detg, SARS PLpro yeast, AMA1-RON2 inh)
Cc1ccccc1C(=O)NC(=S)Nc1sc2c(c1C#N)CCC(C)C2 (stereo not given)	none
Cc1cccc(OCC(=O)Nc2ccc(-c3nc4cc(C)ccc4o3)c(O)c2)c1	none (no result: NS1 function inh, AmpC inh no detg, SARS PLpro yeast, AMA1-RON2 inh)
CC(=O)Nc1ccc(C(=O)NC2CCSc3ccccc32)cc1 (stereo not given)	none
O=C(Nc1ccc(F)cc1Cl)C1CCN(c2ncnc3c2nc2n3CCCCC2)CC1	none (no result: NS1 function inh, AmpC inh no detg, SARS PLpro yeast, AMA1-RON2 inh)
CN(C)S(=O)(=O)c1ccc(Cl)c(NC(=O)COC(=O)/C=C/c2ccc(S(=O)(=O)N3CCOCC3)cc2)c1	NS1 function inh 20µM | NS1 inh valid inconclusive
CSc1nc2c(c(=O)[nH]c(=O)n2C)n1CCCc1ccccc1	none
COc1cc(NC(=S)N2CCC(C(O)(c3ccccc3)c3ccccc3)CC2)cc(OC)c1	NS1 function inh 4.5µM, AmpC detergent inconclusive | NS1 inh valid inactive
COc1ccc(C2/C=C\CN(S(=O)(=O)/C=C/c3ccccc3)CC(=O)N2Cc2ccc(F)cc2)cc1 (stereo not given)	NS1 function inh inconclusive
Cc1ccc(NC(=S)NNc2ccc([N+](=O)[O-])cc2S(=O)(=O)Nc2ccccc2C(=O)O)cc1C	NS1 function inh 12.6µM | NS1 inh valid inactive
Cc1ccc(C)c(N2CCN(C(=O)C3CCN(S(=O)(=O)c4cccc5nsnc45)CC3)CC2)c1	NS1 function inh inconclusive | NS1 inh valid inactive | PR8 titer inactive
CC(=O)c1ccc2c(c1)C1C(Cl)C(Sc3ccccc3[N+](=O)[O-])CC1C(c1ccccc1[N+](=O)[O-])N2 (stereo not given)	NS1 function inh 2µM, AmpC inh no detg inconclusive | NS1 inh valid inactive
CCOc1ccc(C2=Nc3ccccc3C(c3ccc(N4CCOCC4)cc3)=NN2)cc1	NS1 function inh inconclusive | NS1 inh valid inactive | PR8 titer 7.5
CCC1Oc2ccc(C)cc2N(CC(=O)NCCCN2CCCCC2C)C1=O (stereo not given)	NS1 function inh inconclusive | NS1 inh valid inactive
COc1ccc(C=O)cc1OS(=O)(=O)c1ccc(NC(C)=O)cc1	none
CCCC(=O)NC(c1ccco1)c1cc(Cl)c2cccnc2c1O (stereo not given)	none
COc1ccc(C2CC(c3ccccc3)=NN2C(=O)COC(=O)c2cc(S(=O)(=O)N3CCOCC3)ccc2Cl)cc1 (stereo not given)	NS1 function inh 10µM, AmpC detergent inconclusive | NS1 inh valid inactive
O=C(Nc1nccs1)C1CC=CCC1 (stereo not given)	AmpC detergent inconclusive
Cc1ccc(NC(=O)CCS(=O)(=O)c2cccc3nonc23)cc1	none (no result: NS1 function inh)
COc1cccc(NC(=O)Cc2nnc(SCCOc3ccccc3)n2C)c1	none
CC(=O)CSc1nc2ccccc2s1	none
COc1ccccc1-n1c(SCC(=O)Nc2cccc(C(=O)O)c2)nnc1-c1ccccc1C	NS1 function inh 13µM, AmpC detergent inconclusive | NS1 inh valid inactive
Cc1ccc(C2C3=C(CCCC3=O)Nc3[nH]c(=S)[nH]c(=O)c32)cc1 (stereo not given)	AmpC detergent inconclusive
Cc1cc(O)c(C(=O)c2cnc3c(c2)COc2ccccc2-3)cc1Cl	none (no result: NS1 function inh, AmpC inh no detg, SARS PLpro yeast, AMA1-RON2 inh)
CN(C(=O)CCc1nc(-c2ccccc2F)no1)c1ccc(Cl)cc1	none (no result: NS1 function inh, AmpC inh no detg, SARS PLpro yeast, AMA1-RON2 inh)
COc1cc(/C=N/n2c(-c3n[nH]c4c3CCC4)n[nH]c2=S)ccc1O	NS1 function inh 5.6µM, AmpC detergent inconclusive | NS1 inh valid inconclusive
O=C(NCc1ccccc1Cl)C1CCN(S(=O)(=O)c2ccc3c(c2)CCCN3C(=O)C2CCC2)CC1	none (no result: NS1 function inh, AmpC inh no detg, SARS PLpro yeast, AMA1-RON2 inh)
COc1cc(NC(=O)c2ccccc2)c(OC)cc1NC(C)=O	NS1 function inh inconclusive | NS1 inh valid inactive
O=C(Nc1cccc(S(=O)(=O)NC2=NCCCCC2)c1)c1cc(-c2ccc(Cl)cc2)nc2ccccc12	NS1 function inh 11µM, AmpC inh no detg inconclusive | NS1 inh valid inactive
COc1cc2c(cc1OC)C(COc1ccccc1OC)N(C(=O)c1ccc(S(=O)(=O)N3CCCC3)cc1)CC2 (stereo not given)	none (no result: NS1 function inh, AmpC inh no detg, SARS PLpro yeast, AMA1-RON2 inh)
CC(=O)NS(=O)(=O)c1ccc(NC(=O)c2cc(-c3ccc(C)c(C)c3)nc3ccccc23)cc1	none
Cc1ccc(NC(=O)CN2C(=O)S/C(=C\c3cc(C)n(-c4cccc(C(=O)O)c4)c3C)C2=O)cc1	NS1 function inh 11µM | NS1 inh valid inactive
CC1CCc2c(sc(NC(=S)NC(=O)c3ccccc3)c2C#N)C1 (stereo not given)	NS1 function inh 7.94µM | NS1 inh valid inactive
CC(=O)NS(=O)(=O)c1ccc(NC(=O)c2cc(-c3ccc(C)cc3)nc3ccccc23)cc1	NS1 function inh 8.9µM | NS1 inh valid inactive
Cc1ccc2c(C)nc(Nc3nc(CSc4nnnn4-c4ccccc4)cc(=O)[nH]3)nc2c1	NS1 function inh 14.1µM | NS1 inh valid inactive

Screening data from PubChem BioAssay.
